# From PubChem BioAssay (NCI)
# The panel holds about 79,000 compounds, 15% with a hit somewhere; the sample as a whole holds those more often. Values without a mark were called inactive. Activity calls are given as the source filed them. Cut-off read from the data, not from the text of the source: active = growth inhibition above about 70%; inactive = the rest.
# Assay: NCI Yeast Anticancer Drug Screen. Data for the bub3 strain (AID 167)
# Conditions: S. cerevisiae bub3 mutant strain, at 50.0 µM, stronger effect = higher value
# Outline: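 Whole-cell yeast assay. The mutant strain was incubated with compounds, and growth inhibition was determined by comparison with vehicle-treated cells.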
row,SMILES,growth inhibition [%]
1,NCC(O)C(F)(F)F (stereo not given),1.75
2,CCC(O)(c1ccc(O)cc1)C(O)(CC)c1ccc(O)cc1 (stereo not given),17.4
3,COc1ccc(S(=O)(=O)N(CC(=O)O)c2ccccc2)cc1,-7.75
4,O=C(O)C(Cc1ccccc1)C(=O)O.[NH2-].[NH2-].[Pt+2],1.25
5,CC1C2(C)OCC(C#N)(C(=N)O2)C1(C#N)C#N (stereo not given),-40
6,CCOP(=O)(OCC)C([O][Sb]([O]CC(C)Cl)[O]CC(C)Cl)c1ccc(OC)cc1 (stereo not given),2.05
7,COC(=O)c1c(C)cc(OC)c(C/C=C(\C)CCCc2coc(C=C(C)C)c2)c1OC,12.4
8,BrC1(Br)C2COCOCC21 (stereo not given),-4.75
9,CC1=C(C(=O)Nc2ccccc2C)C(c2ccco2)C(C(=O)Nc2ccccc2C)=C(C)N1C,-9.6
10,C(=NC12CC3CC(CC(C3)C1)C2)C1CCCCC1,4.8
11,N#CC12CCC(O)C(CC1)C2=O (stereo not given),-4.25
12,CC12CCC(C/C1=N\N=C(N)N)C2(C)C (stereo not given),-5.05
13,CSc1ccc(/C=C/c2ccnc3ccccc23)cc1,4.7
14,O=c1cc(-c2ccccc2)oc2c(-c3cc(Cl)cc4c(=O)cc(-c5ccccc5)oc34)cc(Cl)cc12,-2.2
15,O=C(O)C(O)(C1CCCCC1)C1CCC2CCC3CCCC1C32 (stereo not given),-11.2
16,C=C(Br)CN(C(C)=O)C1CCCCC1,15
17,CCOc1nc(N)nc(C)c1N=Nc1ccc(C)cc1,-5.05
18,C=CC(=NC(C)C)N(C)c1ccccc1,26.5
19,Cc1ccsc1/C=N/Nc1cnccn1,0.4
20,COC(=O)CCc1cccnc1/C=N/O,-11.7

# Assay: NCI Yeast Anticancer Drug Screen. Data for the mlh1 rad18 strain (AID 175)
# Conditions: S. cerevisiae mlh1 rad18 strain growth inhibition; at 50.0 µM; stronger effect = higher value
# Outline: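 Genetically defined yeast (DNA repair-deficient) exposed to compounds; growth inhibition determined relative to vehicle.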
row,SMILES,growth inhibition
1,CCN(CC)CC(O)c1cccc2cc(Cl)ccc12 (stereo not given),-14%
2,C[C@@H]1CCC[C@H]1C(N)C(=O)O (stereo not given in full),-12.9%
3,CC1C(=O)CCC2CCCCC21 (stereo not given),17.2%
4,O=C(c1ccccc1)[n+]1ccc2ccccc2c1,-13.1%
5,CC(=O)CC(=O)C(C)C.[Cu+2],-17.4%
6,CC(COc1ccccc1)N(CCCl)Cc1ccccc1 (stereo not given),1.8%
7,CCC1(CC)OC(=O)C(=O)N1N(C)C,-13.7%
8,O=C(O)/C=C/C(=O)Nc1ccc2c(c1)C(O)c1ccccc1-2 (stereo not given),-4.55%
9,O=C(/C=C/c1cccs1)c1ccc(Cl)s1,0.2%
10,Nc1cc(N)nc(S(=O)(=O)O)n1,-12.9%
11,Cc1ccc(-c2nnc(NC(=O)Nc3ccc(Cl)cc3)o2)cc1,21.8%
12,O=C(O)c1ccc(-c2nn[nH]n2)cc1,-15.2%
13,Cc1ccc2nc(C(O)C(O)C(O)CO)[nH]c2c1 (stereo not given),-12.7%
14,CC(C)=CCC/C(C)=C/CO,-14.2%
15,CCO/C=C1/N=C(c2ccccc2Cl)OC1=O,14.3%
16,CN(C)CCN=C1Nc2ccccc2C(=O)N2CSCC12 (stereo not given),17.3%
17,CC1(C)NC(c2ccccc2)c2ccsc2-n2cccc21 (stereo not given),-8.6%
18,CN1CCC/C1=N\c1ncn[nH]1,-2.85%
19,O=C1C(=O)C([n+]2cccc3ccccc32)=C([O-])C2=C1C1c3ccccc3C2c2ccccc21,98.6% (active)
20,O=c1[nH]c(=O)n(C2CC(O)C(CO)O2)cc1/C=C/Br (stereo not given),-18.1%

row,SMILES,growth inhibition
1,NCC(O)C(F)(F)F (stereo not given),-14.5%
2,CCC(O)(c1ccc(O)cc1)C(O)(CC)c1ccc(O)cc1 (stereo not given),-14.4%
3,COc1ccc(S(=O)(=O)N(CC(=O)O)c2ccccc2)cc1,-0.7%
4,O=C(O)C(Cc1ccccc1)C(=O)O.[NH2-].[NH2-].[Pt+2],24.2%
5,CC1C2(C)OCC(C#N)(C(=N)O2)C1(C#N)C#N (stereo not given),3.65%
6,CCOP(=O)(OCC)C([O][Sb]([O]CC(C)Cl)[O]CC(C)Cl)c1ccc(OC)cc1 (stereo not given),-18.6%
7,COC(=O)c1c(C)cc(OC)c(C/C=C(\C)CCCc2coc(C=C(C)C)c2)c1OC,25%
8,BrC1(Br)C2COCOCC21 (stereo not given),8.05%
9,CC1=C(C(=O)Nc2ccccc2C)C(c2ccco2)C(C(=O)Nc2ccccc2C)=C(C)N1C,-8.8%
10,C(=NC12CC3CC(CC(C3)C1)C2)C1CCCCC1,-2.5%
11,N#CC12CCC(O)C(CC1)C2=O (stereo not given),20.6%
12,CC12CCC(C/C1=N\N=C(N)N)C2(C)C (stereo not given),6.2%
13,CSc1ccc(/C=C/c2ccnc3ccccc23)cc1,7.95%
14,O=c1cc(-c2ccccc2)oc2c(-c3cc(Cl)cc4c(=O)cc(-c5ccccc5)oc34)cc(Cl)cc12,79.3% (active)
15,O=C(O)C(O)(C1CCCCC1)C1CCC2CCC3CCCC1C32 (stereo not given),14.8%
16,C=C(Br)CN(C(C)=O)C1CCCCC1,26.8%
17,CCOc1nc(N)nc(C)c1N=Nc1ccc(C)cc1,2.45%
18,C=CC(=NC(C)C)N(C)c1ccccc1,-1.8%
19,Cc1ccsc1/C=N/Nc1cnccn1,19.9%
20,COC(=O)CCc1cccnc1/C=N/O,-17.4%
